# According to PubChem BioAssay AID720706 (Broad Institute, 2013):
# The campaign covered roughly 350,000 compounds. About 5,500 (1.6%) were called active. The sample holds actives, similar compounds and a random draw of the others, so the mix is not that of the screen.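 Rule for the calls: active = significant combined selectivity score with lowered wild-type GFP, culture density cut under 30%, mutant RFP and density less affected; inactive = any of these conditions unmet.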
# Test: GFP drop in mixed WT/humanized-ribosome E. coli culture – GFP/RFP fluorescence, OD600, single point, bacterial rRNA inhibitor project, primary screen (AID 720706)
# Conditions: E. coli WT GFP vs humanized-ribosome RFP mutants, 24 h; GFP signal change (wild-type ribosome): stronger effect = lower value, DMSO median 0, no signal -100; OD600 change: measured here: OD600 growth, DMSO median 0, no signal -100; RFP signal change: measured here: RFP humanized mutant strains, DMSO median 0, no signal -100, concentration not given here
SMILES,GFP signal change (wild-type ribosome),OD600 change,RFP signal change
Cc1[nH]c2ccccc2c1/C=C(/C#N)C(=O)NC(C)C,-4.98% (inactive),5.32%,-3.18%
CC(C)NC(=O)N1CCCCN2[C@H](CO)[C@H](c3ccc(C#C[C@H](C)O)cc3)[C@H]2C1,5.37% (inactive),11.9%,2.67%
CCCNC(=O)N(C)C[C@H]1Oc2ncc(-c3ccc(C(=O)N(C)C)cc3)cc2C(=O)N([C@@H](C)CO)C[C@@H]1C,6.11% (inactive),12.2%,-1.77%
COCc1cn(CC[C@H]2CC[C@H](NC(=O)Cc3cccnc3)[C@H](CO)O2)nn1,-2.43% (inactive),-1.71%,-2.1%
O=C(NCC[C@@H]1CC[C@@H](NC(=O)C2CCCC2)[C@H](CO)O1)c1cnccn1,3.79% (inactive),7.83%,-1.44%
O=C(NCCc1c[nH]c2ccccc12)c1cccc(Br)c1,-23% (active),-17%,3.38%
O=C(Cc1ccccc1)N1N=C(c2ccncc2)CC1(O)C(F)(F)F (stereo not given),7.85% (inactive),-1.11%,2.05%
CC1CCCCC1NC(=O)COC(=O)Cc1ccc(Br)cc1 (stereo not given),-12.8% (inactive),-7.61%,2.98%
Cc1nnc(N/N=C/c2ccccn2)[nH]c1=O,-26% (active),6.61%,2.3%
CN1c2ccc(Br)cc2[C@H]2[C@H](CCN2S(=O)(=O)c2ccc(F)cc2)[C@@H]1CO,-56.1% (inactive),-75.9%,-12.6%
CCc1ccc(C2=CC(=O)CC(C)(C)C2=O)cc1,9.3% (inactive),6.63%,1.11%
COc1ccc(-c2n[nH]c3c2CN(C(=O)c2ccc(F)cc2)CC3)cc1,-24% (active),-10.1%,-0.0738%
COc1ccccc1OCCNc1cc(N2CCOCC2)ccc1[N+](=O)[O-],-27.3% (active),-18.1%,-0.933%
CS(=O)(=O)Nc1ccc2c(c1)[C@@H]1C[C@H](CC(=O)NCc3ccccn3)O[C@@H](CO)[C@@H]1O2,2.36% (inactive),-0.375%,1.41%
Cc1cc(SCc2c(F)cccc2Cl)nc(=O)[nH]1,-15.5% (inactive),0.505%,-0.535%
COc1ccc(CN(C)C[C@@H]2Oc3ccc(NC(=O)NC(C)C)cc3C(=O)N([C@@H](C)CO)C[C@H]2C)cc1,1.14% (inactive),10.5%,-0.455%
C[C@H](CO)N1C[C@H](C)[C@@H](CN(C)C(=O)Nc2cccc(F)c2)OCc2ccccc2-c2ccccc2C1=O,-0.679% (inactive),-1.43%,0.291%
C[C@@H]1CCCCO[C@H](CN(C)C)[C@H](C)CN([C@@H](C)CO)C(=O)c2cc(NS(=O)(=O)c3cn(C)cn3)ccc2O1,3.31% (inactive),6.19%,-1.01%
O=S(=O)(NC1CC2CCC1C2)c1ccc(Cl)cc1 (stereo not given),3.91% (inactive),-2.44%,-1.19%
O=C(CSc1nc2ccccc2[nH]1)N/N=C/C=C\c1ccccc1[N+](=O)[O-],-28.1% (active),3.26%,1.21%

SMILES,GFP signal change (wild-type ribosome),OD600 change,RFP signal change
O=C(C[C@H]1CC[C@H]2[C@@H](COC[C@@H](O)CN2S(=O)(=O)c2ccc(Cl)cc2)O1)NCCN1CCCCC1,0.039% (inactive),1.47%,-0.478%
CC[C@H]1CC=CC[C@@H](C)Oc2ccccc2C(=O)N(C)[C@H](Cc2ccccc2)C(=O)N1 (mixture of isomers),-6.4% (inactive),-38%,-3.29%
CC(C)(C)C1CCC(=NNC(=O)c2cc(-c3ccccc3)n[nH]2)CC1 (stereo not given),-8.44% (inactive),6.81%,-1.93%
C[C@H](CO)N1C[C@H](C)[C@H](CN(C)CC2CC2)OCCCC[C@H](C)Oc2ccc(NS(=O)(=O)c3cccs3)cc2C1=O,-0.767% (inactive),-2.73%,-0.839%
CC(=O)c1cccc(NC(=O)C2CCN(C(=O)c3ccccc3Cl)CC2)c1,0.045% (inactive),1.11%,1.46%
CC(=O)N1CCC(N(C(=O)Nc2ccc(Cl)cc2)C(C)C)CC1,-25.5% (active),-18%,-0.55%
OCc1ccc(OCCCOc2cccc3cccnc23)cc1,-10.7% (inactive),-8.81%,-4.97%
COc1ccc2c3c([nH]c2c1)[C@@H](CO)N(Cc1ccc2c(c1)OCO2)CC31CN(C(=O)Nc2c(C)noc2C)C1,0.081% (inactive),0.39%,1.36%
O=S(=O)(NCCOc1cccc2cccnc12)c1ccc(F)cc1,-21.1% (active),-16%,1.43%
Cc1ccc(N2C(=O)SC(N(CC(=O)O)c3ccc(C)cc3)C2=O)cc1 (stereo not given),-19.1% (active),-12.3%,8.05%
CC1CCc2[nH]c3ccc(C(=O)N(C)CC(=O)Nc4cccc(F)c4)cc3c2C1 (stereo not given),-34% (inactive),-74.6%,-1.58%
Cc1ccc(NC(=S)NC(NC(=O)Cc2cccc3ccccc23)C(Cl)(Cl)Cl)cc1 (stereo not given),2.41% (inactive),7.34%,6.73%
C[C@@H]1CN([C@@H](C)CO)S(=O)(=O)c2ccc(C#Cc3ccc(F)cc3)cc2O[C@@H]1CN(C)CC1CC1,3.12% (inactive),-6.33%,12.1%
Cc1cc(NC(=O)Nc2ccc(Cl)cc2)n(-c2ccccc2)n1,-29.1% (inactive),-32.4%,2.41%
CCC(C)(C)NC(=O)/C=C/c1cc(OC)c(OC)c(S(=O)(=O)N2CCc3ccccc32)c1,25% (inactive),13.4%,-10.2%
O=C(Nc1ccccc1Cl)Nc1cccc2cccnc12,-27.2% (active),-17.3%,-8.08%
CCc1ccc(NC(=O)N2CCc3ccccc3C2)cc1,-10.5% (inactive),-10.6%,-3.21%
CN(C)CCOc1ccc(Cl)cc1C(C)(C)C,-1.5% (inactive),4.96%,1.97%
COc1ccc(C(=O)C2CCCN(Cc3cccn3-c3ccccn3)C2)c(C)c1 (stereo not given),-15.2% (inactive),-23%,0.721%
COc1ccc(NC(=O)CN(C)C(=O)c2cc(C3CC3)nn2-c2ccccc2)cc1,-22.4% (active),-10.8%,5.24%

SMILES,GFP signal change (wild-type ribosome),OD600 change,RFP signal change
CCOC(=O)CNC(=O)/C(=C\c1ccc(F)cc1)NC(=O)c1ccccc1,7.79% (inactive),7.99%,-0.754%
COc1ccc(OC)c(-c2csc(NC(=O)C3=NNC(=O)CC3)n2)c1,-21.6% (inactive),-29.6%,-5.17%
COc1ccc2c3c([nH]c2c1)[C@@H](CO)N(C(=O)c1ccccc1)CC31CCN(C(=O)Nc2cccc(F)c2)CC1,-4.87% (inactive),-13.4%,1.11%
CC(C)(C)C(=O)/C(C#N)=C/c1ccc(O)cc1,19.8% (inactive),5.69%,-9.62%
CN(C)CCCNC(=O)/C=C/c1ccc(OCc2c(F)cccc2Cl)cc1,-45.5% (active),-31%,-4.52%
O=C(CCC(=O)c1cccs1)Nc1nc2ccccc2s1,-21.4% (active),-16.4%,-0.615%
O=C(Cc1ccc(Br)cc1)NCCc1ccccc1,-13.7% (inactive),6.7%,-2.35%
CCOc1ccccc1CNS(=O)(=O)c1cc(-c2cc(C)no2)ccc1C,-6.17% (inactive),-29.1%,-15.4%
COc1ccc(NC(=O)N[C@@H]2CC[C@H](CCn3cc(-c4ccc(OC)cc4)nn3)O[C@@H]2CO)cc1,-3.5% (inactive),-6.01%,3.35%
O=C(NC(=S)Nc1ccc(Cl)cc1Cl)C1CC1,-7.95% (inactive),-11.5%,2.17%
CCC(=O)N1CC(=O)N2[C@H](CO)[C@@H](c3ccc(-c4ccc(C(=O)N(C)C)cc4)cc3)[C@@H]2C1,-0.311% (inactive),-1.8%,0.455%
COc1cccc(C(=O)NCCSc2ccc(Br)cc2)c1,-49.8% (inactive),-75.8%,-16.7%
O=C(NCc1ccc2c(c1)OCO2)c1c(-c2ccsc2)sc2ccccc12,-2.63% (inactive),5.46%,-0.565%
Cc1noc(C)c1S(=O)(=O)Nc1ccc2c(c1)C(=O)N([C@H](C)CO)C[C@H](C)[C@H](CN(C)C(=O)CCC(F)(F)F)OCCCC[C@H](C)O2,-2.98% (inactive),-4.46%,0.03%
C[C@H]1CCCCO[C@H](CN(C)C(=O)Nc2ccccc2)[C@@H](C)CN([C@@H](C)CO)C(=O)c2cc(NC(=O)c3ccncc3)ccc2O1,-0.767% (inactive),-2.38%,-0.401%
O=C(CN1CCOCC1)Nc1cccc([N+](=O)[O-])c1,31.7% (inactive),26.8%,1.38%
CC(C)Cc1nnc(NC(=O)CCc2ccccc2)s1,2.89% (inactive),0.415%,0.86%
O=C(c1ccc(N2CCOCC2)c([N+](=O)[O-])c1)N1CCN(c2ccccc2F)CC1,-19.6% (inactive),-35.6%,-4.01%
CCS(=O)(=O)N1CC(=O)N2[C@H](C1)[C@@H](c1ccc(C#Cc3ccc(F)cc3)cc1)[C@@H]2CO,-26.6% (inactive),-55.5%,8.02%
COCC(=O)N1CC(=O)N2[C@H](C1)[C@H](c1ccc(C#CC3CCCCC3)cc1)[C@@H]2CO,2.23% (inactive),2.33%,1.49%
